From PubChem
Only some compounds are listed: those with a hit (about 1.2% of all), similar ones and a draw of the others.
hERG WT inh = qHTS for Inhibitors of KCHN2 3.1: Wildtype qHTS; Voltage-gated inwardly rectifying potassium channel KCNH2 (Homo sapiens), Q12809; U2OS, BacMam KCNH2, thallium flux FluxOr; active compounds read low; activity change, % at 1.84 µM; actives 0.37% (n = 340,000); AID 720551, 2013;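 active = maximum activity change below -70%; inconclusive = maximum activity change between -70% and -50%; inactive = maximum activity change above -50%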
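U2OS cells transduced with wild-type KCNH2 virus are loaded with FluxOr dye for 45 min, and thallium flux is measured in kinetic reads before and after stimulation buffer. Rate constants are normalized to DMSO controls.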
Pin1 inh = qHTS Assay to Find Inhibitors of Pin1 | Peptidyl-prolyl cis-trans isomerase NIMA-interacting 1 (Homo sapiens), Q13526 | Pin1 FP peptide displacement, HiFluor488, 10 min | Potency, µM (series often up to 115 µM), most hits filed as inhibitors | actives 0.009% (n = 390,000); active = well fitted inhibition curve with a large enough effect in the polarisation, with a control signal flat, not every such curve was filed as active; inconclusive = small, poorly fitted or top-dose-only effect, or effect the other way, or a change in a side signal; inactive = no such curve, though single readings can be large or run the other way; the % refers to the polarisation
Target sequence (Q13526 whole entry, looked up): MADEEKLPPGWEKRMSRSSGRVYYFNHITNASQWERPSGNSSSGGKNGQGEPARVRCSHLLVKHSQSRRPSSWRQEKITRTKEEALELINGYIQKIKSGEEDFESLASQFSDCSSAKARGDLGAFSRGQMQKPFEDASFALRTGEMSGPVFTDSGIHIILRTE
RGS4 inhibitor = Inhibitors of Regulator of G Protein Signaling (RGS) 4: qHTS | Potency, µM (doses to about 114 µM), usual class: inhibitors | Transcreener GDP fluorescence polarization, RGS4-accelerated GTP hydrolysis | actives 0.039% (n = 390,000) | AID 504845, 2011; note: nearly all actives have a fitted effect of over 75% in size
Target sequence (P49798 whole entry, looked up): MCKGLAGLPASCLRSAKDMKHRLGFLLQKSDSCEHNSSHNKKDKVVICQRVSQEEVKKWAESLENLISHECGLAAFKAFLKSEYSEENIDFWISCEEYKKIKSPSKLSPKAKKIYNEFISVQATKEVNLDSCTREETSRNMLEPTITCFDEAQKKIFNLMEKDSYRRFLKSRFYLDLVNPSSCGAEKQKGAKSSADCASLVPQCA
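MLSMR compounds (23 nl, pin-transferred) preincubated 10 min at room temperature with a 500nM (2x) first reagent, then RGS4 at 900nM (2x) plus Transcreener GDP mix added; fluorescence polarization (620/688 nm) read before and after 90 min at 30 °C.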
GCN5L2 inh = qHTS Assay for Inhibitors of GCN5L2; actives 0.21% (n = 390,000); GCN5L2 HAT assay, ThioGlo1 CoA-SH fluorescence; Potency, µM (titrated, usually from 58.9 µM), hits mostly inhibitors; Histone acetyltransferase KAT2A (Homo sapiens), Q92830
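Enzyme at 20nM final was mixed with library compounds for 15 min at room temperature. Peptide H3(1-25) at 75uM, acetyl-CoA at 70uM and ThioGlo1 at 50uM were then added. Plates were read immediately and after 20 min (Ex340nm/Em540nm).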
KCNH2 3.1 block = qHTS for Inhibitors of KCHN2 3.1: Mutant qHTS; Potassium voltage-gated channel subfamily H member 2, brain isoform KCNH2 3.1 (human); U2OS KCNH2 3.1, thallium flux FluxOr; active compounds read low; activity change, % (tested at about 1.8 µM); actives 0.95% (n = 340,000); AID 720553, 2013;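 active = maximum activity change below -70%; inconclusive = maximum activity change from -70% to -50%; inactive = maximum activity change above -50%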;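 note: thallium influx rate constant from kinetic fluorescence after stimulation buffer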
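Measured as rate of thallium-driven FluxOr signal in transduced U2OS cells carrying the 3.1 channel, read kinetically for 2 min upon stimulation; values are rate constants scaled to DMSO control wells.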
PGK inhibitor = qHTS Assay to Find Inhibitors of Phosphoglycerate Kinase. Phosphoglycerate kinase, glycosomal (Trypanosoma brucei brucei), P07378. PGK/GAPDH coupled, Kinase-Glo luminescence, 60 min. Potency, µM (doses to about 57.5 µM), most hits filed as inhibitors. actives 0.043% (n = 380,000). AID 602233, 2012; note: nearly all actives have a fitted effect of over 60% in size
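Luminescent ATP detection (Kinase-Glo Plus) follows a 60-minute room-temperature incubation, with wells lacking PGK as controls. Buffer: 100 mM TEA (pH 7.6), 5 mM MgCl2, 0.01% Tween-20. Coupling enzyme GAPDH (100 nM final) supplies unstable 1,3-BPG in-well.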
Numbers stand for hits; 0 = inactive; ? = inconclusive; - = no result shown. Unless noted, calls come from the whole dose curve; as a rule, active = well fitted curve in the direction sought with a large enough effect; inconclusive = small, poorly fitted or top-dose-only effect, or another doubt; inactive = no such curve, though single readings can be large; an effect the other way counts as inactive or inconclusive.

SMILES	hERG WT inh	Pin1 inh	RGS4 inhibitor	GCN5L2 inh	KCNH2 3.1 block	PGK inhibitor
CN(C)S(=O)(=O)c1ccc(N2CCCC2)c(C(=O)N2CCN(c3ccc([N+](=O)[O-])cc3)CC2)c1	-82.8	0	0	0	-115.9	0
O=C(C1=C[C@H](C2CC2)C[C@H](OCCCCO)O1)N1CCOCC1	-89	0	0	0	0	0
COc1ccc(C2=NOC(Cn3nc(C(=O)NCc4ccc(C)cc4)cc3-c3ccccc3)C2)cc1 (configuration not stated)	0	0	0	0	0	0
CCC(=O)Nc1ccnc(-c2cccnc2)n1	0	0	0	0	-107.7	0
COc1ccc(NC(=O)CSc2ccc3c4c(cccc24)C(=O)c2ccccc2-3)cc1	0	?	0	22.4µM	0	0
CCCCN(C)C(=O)c1ccc2c(c1)N(Cc1ccc(F)cc1)C(=O)c1ccccc1S2(=O)=O	-	0	0	0	-	-
COc1ccc(-c2cc(C#N)nc(Oc3ccc(Cl)cc3)n2)cc1	0	?	0	?	0	0
Cc1cc(C)nc(SCc2ccc(C(=O)NN=C3C4CC5CC(C4)CC3C5)cc2)n1	0	0	0	0	0	0
Cc1ccc(NS(=O)(=O)c2ccc3c(c2)CCC(=O)N3)cc1Cl	-	0	-	-	-	-
Cc1cc(-c2ccc(N=Nc3ccc4c(S(=O)(=O)O)cc(S(=O)(=O)O)c(N)c4c3O)c(C)c2)ccc1N=Nc1ccc2c(S(=O)(=O)O)cc(S(=O)(=O)O)c(N)c2c1O	-	-	0	3.2µM	-	-
CCOC(=O)N1CCC(=NNS(=O)(=O)c2cccc([N+](=O)[O-])c2)CC1	0	0	0	0	-71	0
Cn1c(C(=O)Nc2ccc3c(c2)OCO3)cc2c(=O)n(C)c3ccccc3c21	0	0	?	0	0	0
Cc1ccc(-c2nc(N)s[n+]2-c2ccccc2)cc1	0	0	0	6.3µM	0	0
O=c1c2ccccc2sn1-c1ccc(S(=O)(=O)N2CCCC2)cc1	0	0	0	0.5µM	0	0
Cc1ccc(C(=O)NCc2ccc(N3CCN(C(=O)OC(C)(C)C)CC3)cc2)cc1	0	0	0	0	-117.1	0
CCc1ccccc1NC(=O)C1CCCN(C(=O)c2cnn(-c3ccccc3)c2-n2cccc2)C1 (configuration not stated)	-	0	0	0	-	0
Cc1ccc(C(=O)N/C(=C\c2ccc(-c3ccc(Cl)cc3)o2)C(=O)NCCCN(C)C)cc1	-83	0	0	0	?	0
N#C/C(=C\c1cn(-c2ccccc2)nc1-c1cc2ccccc2o1)c1nc2ccccc2[nH]1	0	?	0	0	0	0
CCN(CC)Cc1ccc(NC(=O)c2sc3cc(Cl)ccc3c2Cl)cc1	0	0	0	0	-95	0
O=C(NCc1nc2ccccc2[nH]1)C1=C[C@@H](c2ccc(Br)cc2)C[C@@H](OCCCCO)O1	0	0	0	0	-88.7	0
COc1ccc2[nH]cc(CCNc3ccnc(-c4ccccc4Cl)n3)c2c1	-	-	-	0	-	-
OC(CSc1ccccc1)CN1CCN(c2ccc(Cl)cc2)CC1 (configuration not stated)	0	0	0	-	-86.4	0
COc1cccc(/C=N/Nc2ccccc2C(=O)O)c1O	0	0	0	0	0	0
CCOC(=O)CN1C(=O)c2cccnc2Oc2ccccc21	-	0	0	0	-	-
Cc1cccc(NC(=O)CSCC(=O)Nc2ccc(S(=O)(=O)N3CCCC3)cc2)c1	0	0	0	0	0	0
Cc1ccccc1NC(=O)N1CCN(C/C=C/c2ccccc2)CC1	0	0	0	0	-86	0
